Broadly, the AC50 is the concentration giving half of the maximal activity seen.

Where “and” joins values, the source holds several entries; their conditions need not be identical. Equal entries are not always repeated. Out of some 16,000 compounds screened, about 5,700 (36%) were called active. Another 24% or so got no clear call; they are omitted. The list shows a part of the results. A number with no mark means an inactive call. The call rests on the fitted dose curve; in most records, active means well fitted curve in the direction sought with a large enough effect; inconclusive means small, poorly fitted or top-dose-only effect, or effect the other way; inactive means no such curve, though single readings can be large or run the other way.
On the % scale 0 is the no-effect control and ±100 the full control effect.

For the assay, the target named is Cytochrome P450 1A2 (Homo sapiens) (UniProt P05177). Kind of assay: Cytochrome panel assay with activity outcomes. The conditions noted are these: recombinant CYP, pro-luciferin dealkylation, luminescence, p450-cyp1a2; series mostly up to 57.1 µM.
Cytochrome P450 1A2 (Homo sapiens), sequence (P05177 whole entry, looked up): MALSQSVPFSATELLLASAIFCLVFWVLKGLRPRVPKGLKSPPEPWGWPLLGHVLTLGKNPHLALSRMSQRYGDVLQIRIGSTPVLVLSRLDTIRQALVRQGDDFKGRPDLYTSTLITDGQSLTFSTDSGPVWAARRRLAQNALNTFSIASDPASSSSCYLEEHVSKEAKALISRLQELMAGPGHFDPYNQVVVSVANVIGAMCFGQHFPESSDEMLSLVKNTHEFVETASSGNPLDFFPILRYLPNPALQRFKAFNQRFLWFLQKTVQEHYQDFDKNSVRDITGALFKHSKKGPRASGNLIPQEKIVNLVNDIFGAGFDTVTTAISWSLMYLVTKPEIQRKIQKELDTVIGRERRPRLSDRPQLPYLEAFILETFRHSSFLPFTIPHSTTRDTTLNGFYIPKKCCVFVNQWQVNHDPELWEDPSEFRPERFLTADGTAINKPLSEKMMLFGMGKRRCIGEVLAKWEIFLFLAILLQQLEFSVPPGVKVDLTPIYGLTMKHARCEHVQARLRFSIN
On to `O=[N+]([O-])c1ccc(CSc2ncnc3c2ncn3[C@@H]2O[C@@H](CO)[C@@H](O)[C@H]2O)cc1`, for which the AC50 result is “inactive”.
Take `O=C(Cn1cnc2ccccc2c1=O)Nc1nnc(SCc2ccccc2)s1`: the AC50 entry was “inactive”.
Still for that read-out and setting: next, `Cc1cc(C)n(-c2nc(Nc3ccccc3C)nc(-n3nc(C)cc3C)n2)n1`: “inactive”; `COc1ccc(NC(=O)N2CC[C@@]3(CCCN(C(=O)c4cnccn4)C3)C2)cc1`: “inactive”.
For the molecule `COc1ccc(CCNc2nc(-c3cccnc3)cs2)cc1OC`, the AC50 was 0.355 µM (active).
As to `NCCSCCC(=O)O`, the activity, negative = inhibition is -2.89% [at 11.4 µM].
Take `CCOC(=O)C1CCN(c2c(NCc3ccc(C(=O)NCCC(C)C)cc3)c(=O)c2=O)CC1`: the AC50 entry was “inactive”.
On the same count and under the same terms, next, `COc1ccc(NC(=O)c2ccc(C)cc2Cl)c([N+](=O)[O-])c1`: 2 µM (active); `Clc1ccccc1CSc1nnc(-c2ccncc2)o1`: 0.794 µM (active); `CCn1c(SCC(=O)NC2CCCCC2)nnc1-c1cc2cccc(OC)c2o1`: 8.91 µM (active).
For the molecule `CC(C)C(=O)Cc1ccc2ccccc2n1`, the AC50 was 3.16 µM (active).
In the case of `CCn1c(SCC(=O)c2ccccc2)nnc1-c1cccs1`, the AC50 was 3.55 µM (active).
`Cc1ccc(N2C(=O)CSC2c2cccnc2)cc1F` (stereo not drawn): the AC50 was 15.8 µM (active).
Still for that read-out and setting: the same measure for `Cc1cc(NC(=O)CSc2nc3ccccc3c(=O)n2CCCC(=O)NCc2ccco2)n[nH]1`: “inactive”.
On to `CO[C@H]1COC(=O)[C@@H](C)COC(=O)[C@@H](Cc2ccccc2)NC(=O)C/C=C\[C@H]1C`, for which the activity, negative = inhibition was 4.52% [at 11.4 µM].
With `N#C/C(=C\c1ccc(O)c(O)c1)C(=O)NCCCc1ccccc1`, the AC50 was 12.6 µM (active).
Turning to `CCn1c(-c2ccccc2Cl)nn(CC(=O)Nc2cc(Cl)ccc2Cl)c1=S`, the AC50 is 15.8 µM (active).
`CCCCCCCCCCCCCCC[C@H](O)[C@H](N)CO`: the AC50 result is “inactive”.
Turning to `CCN1CCc2c(sc(NC(=O)c3ccc(S(=O)(=O)N4CCOCC4)cc3)c2C(=O)OC)C1`, the AC50 result is “inactive”.
On to `CCCN1C(=O)C(NC(C)=O)c2cc(OC)ccc21` (stereo not drawn), for which the AC50 was 7.08 µM (active).
Turning to `CC(C)CCNC(=O)Cc1ccccc1[N+](=O)[O-]`, the AC50 result was “inactive”.
With `C/C(=N\NC(=O)c1ccc(Br)cc1)c1ccccc1`, the AC50 was 1.41 µM (active).
Take `C=CCSc1nnc(-c2cc3c(C(F)(F)F)nn(C)c3s2)n1C`: the AC50 is 1.12 µM (active).
As for `O=C(O)/C=C\C(=O)Nc1ncn[nH]1`, the activity, negative = inhibition was -8.55% [at 11.4 µM].
For the molecule `O/N=C/c1ccccc1OCc1ccc(Cl)cc1`, the AC50 is 2.24 µM (active).
The same measure, in the same setting: next, `CN1CCN(c2cc(-c3ccc(N(C)C)cc3)ncn2)CC1`: 2.51 µM (active).
Turning to `Cc1ccccc1C(=O)NNC(=O)c1ccc(F)cc1`, the AC50 entry is “inactive”.
`COc1ccc(-n2c(=O)c(-c3cccs3)nc3cnc(OC)nc32)cc1`: the AC50 was 5.01 µM (active).
Still for that read-out and setting: next, `O=C(O)C1=CCNCC1`: “inactive”; `O=C1c2ccccc2NC(c2ccc(F)cc2)N1Cc1ccco1` (stereo not drawn): 25.1 µM (active).
On to `CCCC/C=C/C(NC(=O)c1cccs1)c1ccccc1` (stereo not drawn), for which the AC50 was 1.58 µM (active).
Consider `CCN(CC)CCOC(=O)c1ccc(N)cc1`, for which the AC50 entry is “inactive”.
Regarding `O=C(Nc1cccc(NC(=O)c2ccc(-c3cccc(Br)c3)o2)c1)c1ccco1`, the AC50 was 3.16 µM (active).
For the molecule `Cc1cccc(C)c1OC[C@H](C)N`, the AC50 is 2.51 µM (active) and 398 nM (active).
As to `CO[C@H]1COC(=O)C/C=C\[C@H](C)[C@@H](NS(=O)(=O)c2ccc(C)cc2)COC(=O)C/C=C\[C@@H]1C`, the activity, negative = inhibition was -4.23% [at 11.4 µM] and -3.02% [at 11.4 µM].
Take `O=C(O)C[n+]1ccccc1`: the activity, negative = inhibition was -7.86% [at 11.4 µM].
Regarding `C=C(Br)CN(C)CC(=C)Br`, the activity, negative = inhibition was -4.98% [at 11.4 µM].
Take `Cc1ncn(-c2ccccc2O)c1C`: the AC50 is 0.794 µM (active).
Consider `CCOC(=O)[C@H](N)/C=C(\C)CP(=O)(O)O`, for which the AC50 result is “inactive”.
Consider `Cc1cc(C=O)c(C)n1-c1ccc(N2CCCCC2)c([N+](=O)[O-])c1`, for which the AC50 is 14.1 µM (active).
As to `N[C@@H]1CONC1=O`, the AC50 entry is “inactive”.
`Cc1ccc(NC(=O)CCN2C(=O)c3ccncc3C2=O)cc1`: the AC50 result was “inactive”.
On the same count and under the same terms, next, `CN(C)C(CNC(=O)NC1CCCCC1)c1cccnc1` (stereo not drawn): “inactive”; `O=C(CCc1ccc(O)cc1)c1c(O)cc(O)cc1O`: 6.31 µM (active).
Take `CCOc1cc(NC(=O)c2cccs2)c(OCC)cc1NC(=O)c1ccco1`: the AC50 result was “inactive”.
For the molecule `COc1ccc(C(=O)Nc2nc3c(s2)Cc2cc(OC)ccc2-3)cc1`, the concentration at half-maximal activity (AC50) is 4.47 µM (active).
As to `CCOC(=O)[C@]1(CC(=O)O)CCCC1=O`, the activity, negative = inhibition was -12.7% [at 11.4 µM].
Take `N/N=C1/c2ccccc2N[C@H]1OC(=O)Nc1cccc(Cl)c1`: the AC50 was 0.794 µM (active).
Take `CCOC(=O)C1CCN(C(=O)C2CCN(c3nc4ccc(OC)cc4s3)CC2)CC1`: the AC50 result was “inactive”.
As to `CCCNC(=O)OC[C@@H]1O[C@H](c2ccccc2)C=C[C@@H]1Oc1ccc(OC)cc1`, the activity, negative = inhibition was -7.29% [at 11.4 µM].
As to `O[C@H](COc1ccccc1)CN1CCCCC1`, the activity, negative = inhibition was -3.85% [at 11.4 µM].
`Nc1n[nH]c2ccccc12`: the activity, negative = inhibition is -9.07% [at 2.29 µM].
Consider `Cc1[nH]nc(Nc2ccccc2)c1[N+](=O)[O-]`, for which the AC50 is 1 µM (active).
On the same count and under the same terms, next, `Cc1noc(C)c1-c1nc(N2CCN(C)CC2)c2ccccc2n1`: 0.316 µM (active).
In the case of `CCOC(=O)CSc1cc(=O)n(C)c2cc(Cl)ccc12`, the AC50 was 1.26 µM (active).
With `CC(=O)[C@@H](C)CCO[C@@]1(C)OCC[C@@H]1C`, the activity, negative = inhibition is -19.3% [at 11.4 µM].
As for `N=C(N)[C@H](N=Nc1ccccc1)C(N)=O`, the AC50 was 0.794 µM (active).
On to `CCOc1ccccc1-n1nnnc1SCC(=O)Nc1cc(C)on1`, for which the activity, negative = inhibition is -7% [at 11.4 µM].
On to `CC(C)CO/N=C1/C[C@@H](O)[C@@H](O)[C@@H]2[C@@H]3C(=O)N(Cc4ccc5c(c4)OCO5)C(=O)[C@H]3CC[C@H]12`, for which the activity, negative = inhibition was 2.96% [at 11.4 µM].
`Cc1cc2nnc(SCC(=O)OC(C)C)n2c2ccccc12`: the AC50 was 14.1 µM (active).
Regarding `COc1ccc(-c2ccc3c(n2)CCCN3C[C@H](O)CN2CCCc3nc(-c4ccc(Br)cc4)ccc32)cc1`, the activity, negative = inhibition was -3.07% [at 11.4 µM] and -10.4% [at 11.4 µM].
With `O=C(NCC(c1cccnc1)N1CCOCC1)Nc1ccccc1` (stereo not drawn), the AC50 result is “inactive”.
Consider `Nc1nc2c(c(=O)[nH]1)N(C=O)[C@H](CNc1ccc(C(=O)N[C@@H](CCC(=O)O)C(=O)O)cc1)CN2`, for which the AC50 entry is “inactive”.
For the molecule `CC(=O)OCc1nc2ccccc2s1`, the AC50 is 2.82 µM (active).
For the molecule `C[C@]12CC[C@H]3c4ccc(O)cc4CC[C@@H]3[C@H]1C/C(=N/O)[C@H]2O`, the activity, negative = inhibition was -12.7% [at 11.4 µM].
Take `CC(C)NC[C@H](O)c1ccc(NS(C)(=O)=O)cc1`: the AC50 entry is “inactive”.
Turning to `CO[C@]1(NC(=O)C2SC(=C(C(N)=O)C(=O)O)S2)C(=O)N2C(C(=O)O)=C(CSc3nnnn3C)CS[C@H]21` (stereo partly drawn), the activity, negative = inhibition was -10.6% [at 25.6 µM].
Turning to `CC(C)[C@H](NC(=O)OC(C)(C)C)[C@@H](O)CC(=O)OC(C)(C)C`, the activity, negative = inhibition is -7.19% [at 11.4 µM].
As for `CCOC(=O)Cn1nc(C)n(-c2ccc(C)cc2)c1=O`, the AC50 result was “inactive”.
Take `COc1ccc(CNc2ccnc(-c3ccccc3C(F)(F)F)n2)c(OC)c1`: the AC50 was 15.8 µM (active).
Consider `CO[C@H]1COC(=O)C/C=C\[C@@H](C)COC(=O)[C@@H](OCc2ccccc2)/C=C\[C@@H]1C`, for which the activity, negative = inhibition is -1.45% [at 11.4 µM].
Consider `O=C1C[C@@H](O)[C@@H](O)[C@H]2[C@@H]3C(=O)N(c4cccc(Oc5ccccc5)c4)C(=O)[C@@H]3CC[C@H]12`, for which the activity, negative = inhibition is 0.387% [at 11.4 µM] and -5.49% [at 11.4 µM].
`O=C(NC1(C(F)(F)F)NC(=O)N(Cc2cccnc2)C1=O)c1ccccc1` (stereo not drawn): the AC50 is 6.31 µM (active).
On to `COc1ccc(C(=O)c2ccccc2)c(O)c1`, for which the AC50 was 1.58 µM (active).
The same measure, in the same setting: the same measure for `CN(C)c1ncc2nc(CCc3ccccc3)c(=O)n(CCC#N)c2n1`: 2 µM (active); for `O=C(COc1ccc(-c2ccccc2)cc1)N/N=C/c1ccccc1Br`: 5.01 µM (active).
With `Oc1c(Br)cc(CN(Cc2cc(Br)c(O)c(Br)c2)C2CCCCC2)cc1Br`, the activity, negative = inhibition was -5.68% [at 2.29 µM].
With `Cc1nn(Cc2ccc(Cl)cc2)c(C)c1NC(=O)CSc1nc2c(c(C(F)(F)F)n1)CCc1ccccc1-2`, the AC50 result is “inactive”.
Consider `CSc1ccc(CNc2ccc(Cl)cc2)cc1`, for which the AC50 was 10 µM (active).
In the case of `COC(=O)N1CCC2(CC1)CN(C(c1ccccc1)c1ccccc1)C2`, the AC50 result is “inactive”.
The same measure, in the same setting: next, `Cc1ccc(C)n1N1C(=O)/C(=C\c2ccc(Cl)cc2)SC1=S`: 1.58 µM (active).
Still for that read-out and setting: the same measure for `CN(Cc1ccco1)c1ccnc(-c2cccnc2)n1`: 0.794 µM (active).
The same measure, in the same setting: next, `COC(=O)c1ccc(C(=O)OC)c(NC(=O)CSCc2ccc(Br)cc2)c1`: 0.891 µM (active).
As for `CCn1c(O)c(/C=N/N=C2CCCC2)c2ccc(C3=NNC(=O)CC3)cc21`, the AC50 result was “inactive”.
On to `CCCCCCCCOC1OC(CO)C(O)C(O)C1NC(C)=O` (stereo not drawn), for which the AC50 entry was “inactive”.
Consider `Cc1ccc(CCN2CC(C(=O)NCCCN(C)Cc3ccccc3)CC2=O)cc1` (stereo not drawn), for which the AC50 entry was “inactive”.
With `CCN1CCN(c2nc(C)c3c(n2)CCCC3=O)CC1`, the AC50 is 2.24 µM (active).
Regarding `COc1ccc(NC(=O)CCNS(=O)(=O)c2ccc3c(c2)c(=O)n(C)c(=O)n3C)cc1`, the AC50 entry was “inactive”.

Source of the values: PubChem BioAssay AID1851 (National Center for Advancing Translational Sciences (NCATS), 2009).
